HT1080 IDH1KD tx = kills HT-1080 cells with IDH1 knockdown. HT-1080 IDH1 knockdown viability, ATP luminescence, 48 h. Potency, µM (highest dose often 46.1 µM), without a hit: at the top dose activity, negative = toxicity, hits mostly cytotoxic. 360,000 tested, 2% active. AID 686971;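 also: potency is read from the fitted curve at half-maximal effect; 0% = DMSO wells and -100% = cell-free medium wells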
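% activity derives from luminescence (CellTiter-Glo), normalised to DMSO and no-cell wells. HT-1080-IDH1KD cells, 750/well, had 48 h compound exposure at 37 °C.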
HT1080NT lethal = kills 2HG-producing HT-1080-NT fibrosarcoma cells. HT-1080-NT fibrosarcoma viability, CellTiter-Glo ATP luminescence, 48 h. 360,000 tested, 1.6% active. Potency, µM (highest dose often 46.1 µM), for the others: top-dose activity, negative = less viability, hits mostly cytotoxic. AID 686970;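 also: NT is the 2HG producing partner of a matched IDH1 knockdown line; potency is read from the fitted curve at half-maximal effect; 0% = DMSO-treated cells and -100% = media-only wells without cells; nearly all actives have a fitted effect of over 55% in size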
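750 cells/well, RPMI + 5% FBS; 2 h settle, compound pin-transfer, 48 h at 37 degrees C. CellTiter-Glo 10 min RT, luminescence. Normalized to DMSO and media-only wells.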
TDP1 cell CPT = growth inhibition of DT40 Tdp1-/-;hTDP1 cells with camptothecin (screen for TDP1 inhibitors); AID 686979; chicken DT40 Tdp1-/-;hTDP1 cells + 20 nM CPT, ATP luminescence, 48 h; Potency, µM (doses to about 46.2 µM), without a hit: at the top dose activity change, negative = growth inhibition, most hits filed as inhibitors; 420,000 tested, 12% active; also: potency is read from the fitted curve at half-maximal effect; nearly all actives have a fitted effect of over 55% in size
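Chicken DT40 Tdp1-/- cells complemented with human TDP1, 400 cells/well, exposed to compounds plus 20 nM camptothecin for at least 48 h at 37 C; viability read as ATP content by CellTiter-Glo luminescence.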
IL1B secr inh = inhibitors of inflammasome signaling (IL-1 beta secretion); THP-1 LPS/ATP IL-1B secretion, AlphaLISA, 16 h; active compounds read low; activity change, % at 57.5 µM; 360,000 tested, 4.7% active; AID 743279; in the data active = activity change below about -50%; inconclusive = mostly about -30% to -49%
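THP-1 cells pretreated 1 hr with compounds (up to 57.5 uM final), then stimulated with LPS (250 ng/mL final) plus ATP (1.25 mM final); secreted IL-1B measured by AlphaLISA after 16 hr, decreased signal indicating inhibition.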
DT40 TDP1 no CPT = qHTS for Inhibitors of human tyrosyl-DNA phosphodiesterase 1 (TDP1): qHTS in cells in absence of CPT; DT40 Tdp1-/- hTDP1 cells, no CPT, ATP luminescence, 48 h; Potency, µM (top dose mostly 46.2 µM), for inactives: at the top dose activity change, negative = growth inhibition, usual class: inhibitors; 420,000 tested, 15% active; AID 686978, 2013; also: potency is read from the fitted curve at half-maximal effect; nearly all actives have a fitted effect of over 55% in size
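No-CPT arm: Tdp1-/-;hTDP1 DT40 cells (400/well) plus compounds, incubated ≥48 hr at 37 °C. Readout CellTiter-Glo luminescence.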
* marks the source's active call; other numbers are inactive results; i = inactive; ? = inconclusive; · = not tested or not shown; ! = repeats disagree; [ ] = dose if it differs, or a comment. Rows were chosen to be rich in hits. Some 19% of all compounds tested hit in one or more screens of this group. Unless noted, calls follow the shape of the dose curve; as a rule, active = well fitted curve in the direction sought with a large enough effect; inconclusive = small, poorly fitted or top-dose-only effect, or another doubt; inactive = no such curve, though single readings can be large; an effect the other way counts as inactive or inconclusive. Unless noted, % is scaled to controls: 0 for no effect and ±100 for the full control effect.

SMILES	HT1080 IDH1KD tx	HT1080NT lethal	TDP1 cell CPT	IL1B secr inh	DT40 TDP1 no CPT
CCc1nc2ccc(C(=O)NC3CCN(Cc4ccccc4)CC3)cn2c1N(C)Cc1cc2ccccc2s1	?	16µM*	26µM*	-66*	21µM*
CCOc1ccccc1N1CC(c2nc3ccccc3n2CCCCOc2ccccc2)CC1=O (centres undefined)	·	·	-7%	·	-8%
COCCCn1c(=O)c2sccc2n2c(CCCC(=O)Nc3cccc(C(F)(F)F)c3)nnc12	·	·	16µM*	·	21µM*
O=C(c1cnn(-c2nccc(-c3ccccc3F)n2)c1C1CC1)N1CCCCC1c1cccnc1 (centres undefined)	·	·	4%[9.04 µM]	·	21µM*
COc1ccc(N=C2SCC(=O)N2C)cc1	4%	1%	-10%	-27	4%
O=C(Nc1ccn(CCCN(CCCn2ccc(NC(=O)OCc3ccccc3)nc2=O)CCc2cc3ccccc3[nH]2)c(=O)n1)OCc1ccccc1	18µM*	?	?	82	?
CCOC(=O)c1sc(Nc2nc3cc4c(cc3s2)OCO4)cc1C	-18%	-19%	-1%	-2	-15%
COc1ccc(-c2nnc(SCC(=O)N3CCCC3=O)n2N)cc1OC	0%	12%	3%	-2	-18%
CC1Cc2ccccc2N1C(=O)COC(=O)c1c2c(nc3ccccc13)CCCCC2 (centres undefined)	-26%	-25%	8.2µM*	?	12µM*
COc1cc(NC(=O)c2cc3c(=O)n(Cc4ccco4)ccc3nc2C)cc(OC)c1OC	·	·	8%	·	0%
O=C(CC(SCCO)c1ccc([N+](=O)[O-])cc1)c1ccco1 (centres undefined)	-4%	0%	-93%	?	15µM*
Cc1sc(N)nc1-c1ccccc1	6%	1%	7%	14	-6%
O=C(C(=O)N1CCC(Cc2ccccc2)CC1)c1cccc(Br)c1	?	1%	?	-18	?
CCOc1ccc(NC(=O)CCc2nnc3ccc(N4CCC5(CC4)OCCO5)nn23)cc1	12%	6%	-3%	22	4%
c1ccc(-c2ccccc2OCCCCn2ccnc2)cc1	0%	-4%	23µM*	-58*	26µM*
CCCCc1c(-c2ccccc2OC)ncn1Cc1cccc(-c2ccccc2)c1	?	21µM*	12µM*	-98*	6.5µM*
Cc1cccc(N(CC(=O)N(C)Cc2ccccc2)S(=O)(=O)c2ccccc2)c1C	·	·	?	·	23µM*
Clc1ccc(-n2nnnc2Sc2ncnc3sccc23)cc1	?	21µM*	2.3µM*	-120*	1.8µM*
O=C(COC(=O)CNS(=O)(=O)c1ccc(Br)cc1Cl)NC1CCCC1	-6%	-4%	-14%	?	-17%
O=c1c(Cc2ccc(F)cc2)c(O)ccn1CCCn1ccnc1	1%	0%	-2%	5	10%
Cn1cc(C(=O)NCc2ccc(Cl)cc2)c(=O)c2cc(S(=O)(=O)N3CCCCCC3)ccc21	·	·	?	·	16µM*
O=C(NCc1ccco1)/C(=C\c1ccccc1)NC(=O)c1ccccc1	13%	17%	-1%	-13	6%
CCOc1ccc(CCNC(=O)CSc2n[nH]c(N)n2)cc1OCC	-4%	-2%	-4%	-6	0%
COc1ccc(OCCCCn2c(C3CC(=O)N(c4cccc(Cl)c4)C3)nc3ccccc32)cc1 (centres undefined)	·	·	8.2µM*	·	5.8µM*
CC(C)CC(=O)NC(c1cccs1)c1ccc2cccnc2c1O (centres undefined)	?	?	2.9µM*	116	0.58µM*
SMILES	HT1080 IDH1KD tx	HT1080NT lethal	TDP1 cell CPT	IL1B secr inh	DT40 TDP1 no CPT
CN(Cc1ccccc1)c1nc2nonc2nc1N1CCCC(CN2CCCC2=O)C1 (centres undefined)	-4%	-6%	?	-19	?
Cc1c(Cl)cccc1-n1c(SCC(=O)NCc2ccccc2Cl)nnc1-c1ccncc1	-28%	-8%	14µM*	-9	?
NC(=O)c1ccc(NC(=O)CSc2cn(CC(=O)N3CCOCC3)c3ccccc23)cc1	11%	5%	-2%	1	-13%
CN1/C(=C\C(=O)C[n+]2ccc3ccccc3c2)C(C)(C)c2ccccc21	?	?	0.65µM*	-53*	0.29µM*
COc1ccc(CCNC(=O)c2ccc(Cn3c(=O)c4ccccc4n(Cc4cccc(Cl)c4)c3=O)cc2)cc1OC	·	·	21µM*	·	10µM*
COc1cccc(-c2nc(SCC(=O)Nc3ccc4c(c3)OCCO4)c(-c3ccccc3)[nH]2)c1	·	·	23µM*	·	18µM*
Cn1nc(C(F)(F)F)c2cc(NC(=O)OCc3ccc(C(C)(C)C)cc3)sc21	-8%	1%	-17%	-87*	-24%
COc1cccc(CN(C(=O)c2oc3cc(C)ccc3c2C)C2CCS(=O)(=O)C2)c1 (centres undefined)	·	·	?	·	18µM*
Cc1ccc(C(=O)CCC(=O)OCC(=O)NNC(=O)c2ccccc2Cl)cc1	13%	10%	10%	-6	13%
COc1cc(NC(=O)Cn2c(=O)n(CC3CCC(C(=O)NCCc4ccccc4)CC3)c(=O)c3ccccc32)cc(OC)c1 (centres undefined)	·	·	12µM*	·	?
CCc1ccc([C@@H]2CC=C(C(=O)O)[C@H](c3ccc(C)cc3)N2S(=O)(=O)c2ccc(C)cc2)cc1	-22%	-23%	4%	51	-4%
CN(CC(=O)Nc1ccc(F)cc1)CC(=O)N1CCCC1	-4%	-4%	-2%	9	-24%
CC1=Nc2ccccc2/C1=C/c1nc(-c2ccc(C)s2)oc1O	-1%	2%	?	28	?
O=C(CC(c1ccccc1)c1ccccc1)Nc1ccc(Cl)cn1	15µM*	?	?	6	18µM*
C=CCNc1nc(NCCOc2ccccc2Cl)c2sc(-c3ccccc3)cc2n1	?	18µM*	15µM*	-111*	15µM*
CCC1CN(C(=O)N2CCC(C(=O)NCc3cccc(C)c3)CC2)c2ccccc2O1 (centres undefined)	·	·	16µM*	·	21µM*
CCCn1c(Nc2cccc(OC)c2)nc2ccccc21	4%	3%	?	-17	?
